hNpr1 antagonist: antagonists of human natriuretic peptide receptor Npr1; P16066; HEK293 hNpr1 GloSensor cGMP, ANP-stimulated luminescence; Potency, µM (doses to about 46.3 µM), inactives show at the highest dose activity change, negative = inhibition, most hits filed as inhibitors; actives 1.6% (n = 76,000); AID 1347048; calls by dose curve; also: nearly all actives have a fitted effect of over 60% in size
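HEK293 cells stably expressing human Npr1 and cGMP GloSensor pGS-40F, loaded 2 h with 2% GloSensor reagent, given compound 30 min at room temperature. Luminescence read before and 20 min after 0.1 nM hNppA.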
FLuc inh: blocks purified firefly luciferase enzyme activity; purified P. pyralis luciferase, luminescence, biochemical; Potency, µM (titrated, usually from 115 µM), usual class: inhibitors; actives 2.5% (n = 76,000); P08659; AID 1347043; also: nearly all actives have a fitted effect of over 65% in size
Target sequence (P08659 whole entry, looked up): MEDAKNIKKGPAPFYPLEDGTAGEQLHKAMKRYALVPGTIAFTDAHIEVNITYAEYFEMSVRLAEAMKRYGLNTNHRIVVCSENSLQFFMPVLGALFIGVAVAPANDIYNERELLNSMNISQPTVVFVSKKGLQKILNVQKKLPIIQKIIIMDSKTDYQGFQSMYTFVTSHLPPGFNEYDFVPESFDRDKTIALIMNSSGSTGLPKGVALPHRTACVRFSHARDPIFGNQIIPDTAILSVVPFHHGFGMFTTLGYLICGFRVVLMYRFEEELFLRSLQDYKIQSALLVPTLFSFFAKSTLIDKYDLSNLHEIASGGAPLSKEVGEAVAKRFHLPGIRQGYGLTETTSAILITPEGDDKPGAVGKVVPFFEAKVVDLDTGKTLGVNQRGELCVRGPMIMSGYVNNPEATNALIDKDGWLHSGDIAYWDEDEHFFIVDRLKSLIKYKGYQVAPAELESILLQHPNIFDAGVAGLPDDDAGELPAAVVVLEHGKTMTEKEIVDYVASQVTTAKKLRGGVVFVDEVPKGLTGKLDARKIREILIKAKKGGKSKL
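Cell-free enzyme assay, 10nM P. pyralis luciferase, luciferin and ATP each at 10uM. Inhibition profiled over a 6-point titration, read as luminescence.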
3T3 cytotox: kills NIH 3T3 cells. NIH 3T3 viability, CellTiter-Glo ATP luminescence, 48-72 h. Potency, µM (highest dose often 96.7 µM), for inactives: at the top dose activity change, negative = cytotoxicity, usual class: inhibitors. actives 4.3% (n = 94,000). AID 1345082; also: nearly all actives have a fitted effect of over 55% in size
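NIH 3T3 cells at 400 cells/well received 23 nL of compound by pintool and were incubated 48 or 72 h at 37 °C. Viability was read as ATP-coupled CellTiter-Glo luminescence.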
HEK293 tox: kills HEK 293 cells | actives 6.6% (n = 94,000) | Potency, µM (doses to about 115 µM), for inactives: at the top dose activity change, negative = cytotoxicity, actives largely listed as inhibitors | AID 1345083 | HEK 293 viability, ATP luminescence (CellTiter-Glo), 48-72 h; also: nearly all actives have a fitted effect of over 60% in size
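CellTiter-Glo luminescence (cellular ATP) was read after 48 or 72 hr of compound exposure at 37 degree Celsius. Cells were HEK 293 plated at 250 cells/well.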
* = called active by the depositor; i = inactive; ? = inconclusive; / = no result given; [ ] = dose if it differs, or a comment. An excerpt weighted towards active compounds, which were near 11% of everything screened. Unless noted, calls follow the shape of the dose curve; as a rule, active = well fitted curve in the direction sought with a large enough effect; inconclusive = small, poorly fitted or top-dose-only effect, or another doubt; inactive = no such curve, though single readings can be large; an effect the other way counts as inactive or inconclusive. % is scaled to controls: 0 for no effect and ±100 for the full control effect; potency is read from the fitted curve at half-maximal effect.

SMILES	hNpr1 antagonist	FLuc inh	3T3 cytotox	HEK293 tox
O=C(N1CCC2(CC1)CC(Cc1nc(-c3cnccn3)no1)CCO2)C1(c2ccccc2)CC1 (stereo not given)	1%	i	-20%	?
O=C(NCc1ccccc1F)C1CCCCN1Cc1ccc(-c2ccsc2)cc1 (stereo not given)	/	/	32µM*	?
O=C(CCc1cc2n(n1)CCCNC2)Nc1ccc(-n2cncn2)cc1	12%	i	2%	-8%
Cn1nccc1C(=O)N1CCC(Oc2ccccc2)C1 (stereo not given)	4%	i	-9%	1%
CCOC(=O)N1CCC(COc2ccc3c(cnn3CC[S+](C)(=O)[O-])c2)CC1	?	?	79µM*	?
Cc1noc(C)c1C(=O)NC1CCN(c2ccc3nnc(C4CC4)n3n2)C1 (stereo not given)	/	/	-21%	2%
O=C(Nc1cc(-c2ccccn2)nn1-c1ccccc1)c1ccccc1Cl	/	/	-20%	?
COc1cccc(-c2c(C(=O)N3CCN(C(C)=O)CC3)nc3sccn23)c1	/	/	-11%	-2%
CCc1ccc(CNC(=O)c2nnn3cc(C)[nH]c(=O)c23)cc1	-30%	i	35µM*	-29%
CC1=C[C@@H](CNC(=O)CC2(CC(=O)O)CCCC2)[C@H](C(C)C)C[C@H]1Cc1nc2ccc(F)cc2[nH]1	-14%	i	-17%	-15%
c1ccc(Cn2cc(CN3CCCOCC3)c(-c3cc4ccccc4o3)n2)cc1	1%	35µM*	?	?
CN(C)c1ccc(-n2c(=O)c(C(=O)N3CCCC3)nc3cccnc32)cc1	/	/	-9%	i
CN(C)c1ccc(-c2nnc([C@H]3CCN(C(=O)c4ccccn4)C3)o2)cc1	-15%[70.6 µM]	20µM*	-12%[174 µM]	?
CC(=O)NCC(=O)N1CCCC(n2cc(-c3nc(-c4ccccc4)no3)nn2)C1 (stereo not given)	-10%	35µM*	-18%	-23%
Cc1nn(-c2ccc(C(C)(C)C)cc2)c(C)c1[C@@H]1C=C[C@@H](NC(=O)NC(C)C)C1	?	14µM*	45µM*	45µM*
CC(C)c1ccc(CN2CCc3c(n(Cc4ccccc4)n(-c4ccccc4)c3=O)C2)cc1	-17%	i	?	?
Cc1ccc(CN2C[C@H]3CN(Cc4ccc(OC(F)(F)F)cc4)CCN3C2=O)cc1	?	i	50µM*	71µM*
CN(C)c1cccc(C(=O)NC2CCCN(c3cc(-c4ccc(F)cc4)[nH]n3)C2)c1 (stereo not given)	-10%	16µM*	?	?
COCCN1C(=O)c2ccccc2C(C(=O)Nc2nc3ccccc3[nH]2)C12CCCC2 (stereo not given)	5%	i	-4%	5%
N#Cc1cccc(-c2c(C(=O)NCc3cccs3)nc3sccn23)c1	/	/	-26%	-17%
Cc1ccc(Nc2ccnc(N3CCC(NC(=O)c4ccc(C(F)(F)F)cc4)CC3)n2)cc1	/	/	13µM*	?
COC(=O)[C@@H]1Cc2c([nH]c3ccccc23)[C@H]2C[C@H](NCCNC(C)=O)C[C@@H](c3ccc(C(F)(F)F)cc3)N21	0%	i	28µM*	20µM*
CC(C)(C)c1ccc(C(=O)Nc2nc3c(s2)C[C@@H]2[C@](C)(CO)[C@H](O)CC[C@@]2(C)[C@@H]3CC(=O)NC2CC2)cc1	3%	45µM*	45µM*	45µM*
CCOC(=O)c1ccc(NC(=O)c2ccc3c(c2)N(C)C2CCCCN2C3=O)cc1 (stereo not given)	0%	i	?	35µM*
COC(=O)[C@@H]1Cc2ncn(Cc3ccc(Cl)cc3)c2CN1Cc1cccs1	?	i	89µM*	?
SMILES	hNpr1 antagonist	FLuc inh	3T3 cytotox	HEK293 tox
Cc1nn(-c2ccccc2)c2c1C(C(C)C)N(C1CN(C(=O)C3CC3)C1)C2=O (stereo not given)	/	/	-24%	-9%
COc1ccc(C(=O)NC2CCCN(c3ccc4nnc(-c5ccccc5)n4n3)C2)cc1 (stereo not given)	/	/	?	22µM*
CC1(c2ccccc2)N(Cc2ccccc2)C(=O)OC12CCN(C(=O)Cc1cccc(F)c1)CC2 (stereo not given)	-9%	i	10µM*	?
O=C(Nc1ccc2c(c1)OCCO2)N1CCN(C(=O)N2CC3CC(C2)[C@H]2CCCC(=O)N2C3)CC1 (stereo not given in full)	2%	i	3%	14%
O=C(NCCc1ccccc1F)c1cn2cc(-c3ccc(C(F)(F)F)cc3)sc2n1	/	/	-27%	-14%
Cn1ncc2c(C(=O)NCc3cccc(F)c3)cc(-c3ccccc3F)nc21	/	/	?	45µM*
O=C(Nc1ccc(F)cc1)C1CCc2nnc(C3CC3)n21 (stereo not given)	/	/	-6%	5%
CC1(C)[C@H](Cc2cc(COc3ccccc3)on2)C[C@@H]1NC(=O)NCc1ccccc1	?	i	?	63µM*
CS(=O)(=O)N1CCc2ccc(C(=O)Nc3ccc(F)cc3)cc21	?	8.9µM*	-21%	?
Cc1ccc(CNC(=O)c2c(C)noc2-c2ccc3c(c2)OCO3)o1	-11%	i	-27%	-29%
CN1c2cc(C(=O)Nc3ccc4c(c3)CCC4)ccc2C(=O)N2CCCCC21 (stereo not given)	-7%	28µM*	?	?
O=C(NC1CCN(c2ccc3nnc(-c4ccccc4)n3n2)C1)c1ccc(Cl)cc1 (stereo not given)	/	/	-23%	-18%
O=C1CN(C(=O)C2CCCC2)CC(O)CN1CCCc1ccccc1 (stereo not given)	/	/	-26%	?
O=C1CO[C@H]2CCN(Cc3ccncc3Cl)CC[C@@H]2N1c1ccccc1	-6%[70.6 µM]	i	79µM*	45µM*
CN(Cc1ccccc1)c1ccc2nnc(-c3ccccn3)n2n1	-6%[70.6 µM]	i	45µM*	?
COc1ccc(-c2c(C(=O)NC3CC3)nc3sccn23)cc1	/	/	-6%[138 µM]	1%[172 µM]
COc1ccc(Nc2cccc(CN3CCCC(C)(NC(C)=O)C3)c2)cc1 (stereo not given)	-18%[70.6 µM]	i	-48%[138 µM]	?
COc1ccc(-c2ccccc2C(=O)N2CCC(NC(=O)c3ccccc3C)CC2)nn1	/	/	5%	3%
Cc1nn(CCC#N)c(C)c1[C@@H]1C=C[C@@H](NCc2ccc(C(C)C)cc2)C1	-26%[70.6 µM]	i	?	71µM*
CN(Cc1nccn1C)C(=O)c1csc2nc(-c3ccc(C(F)(F)F)cc3)cn12	-11%	40µM*	?	40µM*
O=C(c1nc(-c2ccc(Cl)cc2Cl)c2ccccn12)N1CCN(c2ncccn2)CC1	/	/	?	40µM*
CN(c1ccccc1)c1cc(=O)c2ccnc(N3CCOCC3)c2o1	2%[70.6 µM]	i	28µM*	?
CCc1nc2c(c(-c3ccc(OC)cc3)n1)CN([S+](=O)([O-])c1cccc(OC)c1)CC2	/	/	28µM*	-31%
CC(C)c1nc2c(c(-c3ccc(O)cc3)n1)CCN(C(=O)c1ccccc1)CC2	/	/	-25%	-14%
COc1ccc(Cn2c(=O)c(C(=O)NCC(F)(F)F)nc3cccnc32)cc1	/	/	-13%	-16%
COc1ccc(NC(=O)O[C@@H]2CO[C@H]3[C@@H]2OC[C@@H]3NC(=O)Nc2cccc(C#N)c2)cc1	1%	i	-9%	-13%
Cc1cc(NC(=O)N2CCCC(Cn3c(C)nc4cccnc43)C2)ccc1Br (stereo not given)	-22%	i	?	32µM*
Cc1ccccc1N(C)C1CN(C(=O)c2ccccn2)C1	/	/	?	79µM*
Cc1ccc(S(=O)(=O)N2CC(C(=O)NCc3ccncc3)C3(CCOCC3)C2)c(C)c1 (stereo not given)	0%	i	-23%	-24%

Bioassay records as filed in PubChem.
